# Results as given in the supplement of paper PMC11417369.
# ± gives the standard deviation of the averaged measurements. In all, about 25,000 sequences were measured (“ln(normalized median fluorescence intensity)”: median about 10, highest 2% from about 12 on). This is one part of a sample in which the highest values are shown more often than they occur.
# Tested on: PfAP2-G AP2 domain (GST-tagged)
# Experiment: gcPBM binding intensity (ln(normalized median fluorescence intensity)); higher = stronger DNA binding
# Summary of the method: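 GST-tagged P. falciparum DNA-binding domains produced in E. coli were incubated for 1 h on an Agilent 4 × 180k array of primer-extended double-stranded 36-bp intergenic genomic probes with negative controls. Binding intensity is the highest Masliner-normalised natural-log median intensity across replicate spots of either probe orientation, with bound protein detected by Alexa488 anti-GST antibody at 488 nm.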
row,Sequence,gcPBM binding intensity (ln)
1,CCCTTTTCTAAATATTGTACGTATAAATTATATTAC [XGTACX_site7676],11.7 ± 0.88
2,TTTCCCTTAAATTAATGTACATAAATTGAAAATACC [XGTACX_site1602],11.3 ± 0.77
3,TACATAAACATTTATACACACATTATATATACATAT [CACACA_site8028],10.12 ± 0.064
4,CGTTATATATTTTATAGTACTTTTTGTAAATTTTTT [XGTACX_site7682],11.1 ± 0.67
5,TTATTTAAATAATATGTACACACATTTAAAAAATTA [CACACA_site8912],11.6 ± 0.95
6,ATATAAAACAACGGGTGTACAAAAAAATAAATAATA [XGTACX_site4094],11.3 ± 0.76
7,ATATATAACGGGCACACACACATTTACGTATGAATA [CACACA_site1833],10.7 ± 0.43
8,AATTTTTGTATTTTTAGTACTTAATTTCAAAATAAC [XGTACX_site4234],11.2 ± 0.6
9,TTCCCCCCCAGACACACACACACATACATACCACAT [CACACA_site2305],11.8 ± 0.84
10,ATAATATATATATATATATTATCAAATATATATATA [GTGCAC_negctrl_site346],9.55 ± 0.23
11,TTTTATTATTAAACATGTACCCATATTATTGTTATG [XGTACX_site5563],11.2 ± 0.56
12,GTAAAAAAAAAAAAAAGTACATTATACATATATTTA [XGTACX_site5447],11.3 ± 0.81
13,TATATATATATAACAACACACACAGATCATAAAACT [CACACA_site8670],10.3 ± 0.27
14,AACCACATGGTGTAATGTACATTACCTTAACAATAA [XGTACX_site3055],10.7 ± 0.42
15,AAAATTAAAATACGTACACACCTTATCTTTTTGGCT [CACACA_site4311],11.7 ± 1.1
16,GGGGGGGGAGGGTGAATACACACGTAATAATCATAA [CACACA_site1716],11.6 ± 0.94
17,ATATATATACTGTGTACACACATATGTATTTATATA [CACACA_site4600],11.6 ± 0.78
18,ATTTTTTTTTAATGCAAAAGGTGATGATCGGTCATA [CACACA_negctrl_site959],10.2 ± 0.35
19,TATGTATATTTTTTTGTGCACATATATATATATATA,10.4 ± 0.35

row,Sequence,gcPBM binding intensity (ln)
1,ATATATTGAACATATTGTACATTTTGTTAATATTTT [XGTACX_site7622],10.7 ± 0.43
2,CAAAAAGGAATGTATGCACACAATTGATTTTAACTC [CACACA_site1468],10 ± 0.13
3,ATAGGCAAAAAGTGTACACATTCATTTATATAAATA [CACACA_site4480],11.7 ± 0.79
4,TATTTTCAAAATGTTGTACACACAAAAAAAAAAAAA [CACACA_site8437],11.5 ± 1.1
5,ACAAAAAAAAAAAAAATACACACACATAAAAAAAAA [TGCATGCA_negctrl_site333],10.1 ± 0.13
6,ATAAAGTATATTATATGTACATATATATATTATATA [XGTACX_site1345],11.1 ± 0.52
7,GTATATTTTTAAAGGTGTACTTTTTTTTTTTTTTTT [XGTACX_site721],11.8 ± 1.1
8,CGCAACGTGAAAATACGTACACATACATTTTTATAT [XGTACX_site330],11.7 ± 0.85
9,GATTTTAATGGGTGTACACATTTATTTATATAAAGT [CACACA_site5317],11.7 ± 0.93
10,TAATTTATGACACGCGCACACATATATATATAGTAA [CACACA_site4249],10.6 ± 0.42
11,AAGTCAATTTTTTTTTTTTTTTTTTAACTTATTAAT [TGCATGCA_negctrl_site14],9.605 ± 0.078
12,TTCTTTATTTTTTCTACACACATTATATATTCAAAG [CACACA_site5866],10.12 ± 0.099
13,TTTTCCTTTCACAATGGTACACAAATATACATGCAA [XGTACX_site7244],11.2 ± 0.8
14,TAATTTATAAATATAATATTTATGTATATGATGTTT [CACACA_negctrl_site464],9.795 ± 0.078
15,AATGGAAAAATAGGCACACACACATAAATACAGATA [CACACA_site4844],10.3 ± 0.18
16,TGAAATAAAATTTGTACACACATATTTATTTATATA [CACACA_site6421],11.2 ± 0.97
17,TTTTTAAAACATCACTGTACCCGTTATGGTGAACAT [XGTACX_site3483],11.7 ± 1.2
18,AGTTTAAATTAAATTACACACTACGAATAATATATT [CACACA_site7811],9.895 ± 0.007
19,TTAAGAAACAAAGAAAGTACACAACATAATATAGAA [XGTACX_site477],11.4 ± 0.69

row,Sequence,gcPBM binding intensity (ln)
1,TTTTGGATCATTTGTTGTACATATGCAAAAAAAAAA [XGTACX_site3157],11.3 ± 0.91
2,CTTAAATTGAAATGTTGTACAAAGTAAAAACAATGA [XGTACX_site2123],11.2 ± 0.86
3,AAATATTTTGCATACACATGCAAATATTTTTTACAT [TGCATGCA_site554],9.8 ± 0.11
4,ATATACATAATCTTCTTGCACTTTTTTTTTTTTTTT [GTGCAC_site9410],10.3 ± 0.22
5,AATTAATGGGTACATACACACATATATACATACATA [CACACA_site742],11.4 ± 1
6,TATATATATATTTATACACACATTAGTGTATACATG [CACACA_site2950],10.3 ± 0.22
7,AGTAATAATCGGCATGCATGTCAGTGGTAGTATATA [TGCATGCA_site312],10.3 ± 0.41
8,AAAAAAAAATATATATATATATATATAAATAAATTT [CACACA_negctrl_site519],9.315 ± 0.007
9,AATATAAATAAAAACACACACACACCCATATATATA [CACACA_site2267],10.1 ± 0.32
10,AAATAAAGAAATATATGTACATATATATATATATAT [XGTACX_site5131],11.3 ± 0.43
11,TTCTTACATGAGTGTACACACTTTTTTTCAGAAAAT [CACACA_site4215],11.7 ± 1
12,AATTTTCAATAGTATACACACAATTCTATAAATATA [CACACA_site6650],9.84 ± 0.042
13,TAAAAGTATATATATACACACATAAATATATATGTA [CACACA_site663],9.86 ± 0.14
14,AATAAATTAATAAGGTGTACATAAATAATTTATATA [XGTACX_site8278],11.5 ± 0.94
15,TATATATATACATACGTACACACAAATATTAAAATA [CACACA_site1950],11.8 ± 1.2
16,TATTTCTGATTATTTTGTACACATTATATATAATGC [XGTACX_site6990],11.2 ± 0.83
17,TTTCAAACAAAAAGACGTACACTGAAGTTATCCGTC [XGTACX_site8824],11.8 ± 1
18,AAAATAATATATGTATGTACACAATTATTTATAAGT [XGTACX_site7267],11.5 ± 0.89
19,TTAACAAAATTTCCGTGTACGTAAATAAGAACATAG [XGTACX_site7200],11.8 ± 0.95
